17 molecules from PubChem BioAssay (NCATS) can be followed below.

Structures are written as SMILES. Records with an inconclusive call do not appear. Where a call stands in place of a potency, no number is given. Active and inactive are the calls of the source. The call rests on the fitted dose curve; in most records, active means well fitted inhibition curve with a large enough effect; inconclusive means small, poorly fitted or top-dose-only effect; inactive means flat fitted curve, though single readings scatter.

Dual specificity protein kinase CLK4 (Homo sapiens), sequence (Q9HAZ1 whole entry, looked up): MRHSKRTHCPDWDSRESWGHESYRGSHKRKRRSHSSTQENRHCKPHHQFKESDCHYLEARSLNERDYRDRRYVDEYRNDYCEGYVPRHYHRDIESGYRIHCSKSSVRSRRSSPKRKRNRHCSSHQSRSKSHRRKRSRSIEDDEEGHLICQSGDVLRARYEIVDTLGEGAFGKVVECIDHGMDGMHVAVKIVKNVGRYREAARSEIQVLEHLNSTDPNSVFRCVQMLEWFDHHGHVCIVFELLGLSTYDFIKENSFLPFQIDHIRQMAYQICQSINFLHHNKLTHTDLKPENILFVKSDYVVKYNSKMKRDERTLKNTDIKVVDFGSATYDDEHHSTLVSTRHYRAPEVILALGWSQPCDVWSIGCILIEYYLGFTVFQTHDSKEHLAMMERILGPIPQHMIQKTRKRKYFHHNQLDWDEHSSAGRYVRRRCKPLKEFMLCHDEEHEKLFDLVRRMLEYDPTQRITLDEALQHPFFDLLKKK
Ubiquitin carboxyl-terminal hydrolase 1 (Homo sapiens), sequence (O94782 whole entry, looked up): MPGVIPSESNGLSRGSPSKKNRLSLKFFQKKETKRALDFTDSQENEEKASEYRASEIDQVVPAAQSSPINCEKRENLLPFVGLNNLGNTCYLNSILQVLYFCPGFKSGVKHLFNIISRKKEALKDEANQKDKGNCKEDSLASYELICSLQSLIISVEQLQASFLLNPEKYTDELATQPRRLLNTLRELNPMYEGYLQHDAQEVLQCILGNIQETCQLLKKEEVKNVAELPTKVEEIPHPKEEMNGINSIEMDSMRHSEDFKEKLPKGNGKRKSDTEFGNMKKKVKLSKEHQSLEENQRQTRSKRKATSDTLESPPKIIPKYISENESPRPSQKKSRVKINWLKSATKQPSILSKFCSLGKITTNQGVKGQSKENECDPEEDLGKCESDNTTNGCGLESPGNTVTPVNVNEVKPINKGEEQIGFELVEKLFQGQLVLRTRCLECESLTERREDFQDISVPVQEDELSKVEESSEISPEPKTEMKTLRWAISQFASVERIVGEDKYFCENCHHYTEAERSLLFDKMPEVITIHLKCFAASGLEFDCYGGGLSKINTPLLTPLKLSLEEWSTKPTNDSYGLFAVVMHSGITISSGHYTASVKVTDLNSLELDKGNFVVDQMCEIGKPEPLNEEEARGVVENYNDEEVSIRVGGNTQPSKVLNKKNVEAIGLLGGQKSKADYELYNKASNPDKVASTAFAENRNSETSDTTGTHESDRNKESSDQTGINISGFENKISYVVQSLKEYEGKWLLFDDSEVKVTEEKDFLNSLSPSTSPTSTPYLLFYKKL

The first assay concerns the target Dual specificity protein kinase CLK4 (Homo sapiens) (UniProt Q9HAZ1). Put plainly: qHTS Assay for Inhibitors of CDC-like Kinase 4 (Kinase-Glo Assay) (AID 1770). Further: nearly all actives have a fitted effect of over 65% in size. Further: potency means the concentration at half of the fitted maximal effect. Particulars: recombinant Clk4, Kinase-Glo ATP depletion luminescence; series mostly up to 66.7 µM. The gist of the method:
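Substrate mix (RS peptide 100 uM, ATP 1 uM) dispensed, compound pinned in, then Clk4 added to 25 nM final. Incubated 4.5 h at RT; Kinase-Glo reagent added, luminescence read after 5 min.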
On the technique in general: Quantitative high-throughput screening tests each substance at several concentrations.
Consider `COCCn1c(=O)c(-c2ccc(Cl)cc2)nc2cnc(OCc3ccccc3)nc21`, for which the Potency entry is “inactive”.
On the same count and under the same terms, next, `O=c1c(-c2ccccc2)nc2cnc(N3CCNCC3)nc2n1-c1ccccc1`: “inactive”; `Cc1ccccc1-c1nccc(Nc2ccc(F)cc2)n1`: “inactive”.
The same measure, in the same setting: next, `Cc1nc2cnc(N3CCNCC3)nc2n(CCc2ccccc2)c1=O`: “inactive”; `COc1ccc(Oc2ncc3nc(-c4cccs4)c(=O)n(CCC#N)c3n2)cc1`: “inactive”.
For the molecule `COc1ccc(Oc2ncc3nc(CCc4ccccc4)c(=O)n(C[C@H]4CCCO4)c3n2)cc1`, the Potency result is “inactive”.
Still for that read-out and setting: next, `O=c1c(-c2cccs2)nc2cnc(N3CCNCC3)nc2n1CCc1ccccc1`: “inactive”.
Still for that read-out and setting: next, `COc1cccc(-c2nc(N3CCN(C)CC3)c3ccccc3n2)c1`: 28.2 µM (active); `COCCn1c(=O)c(-c2cn(C)c3ccccc23)nc2cnc(N3CCNCC3)nc21`: “inactive”; `O=c1cnc2cnc(N3CCNCC3)nc2n1Cc1ccc(F)cc1`: “inactive”.
Consider `Cc1ccccc1-c1nc(N2CCN(C)CC2)c2ccccc2n1`, for which the Potency entry is “inactive”.
Same read-out and setting: next, `COc1ccc(-n2c(=O)c(-c3ccccc3)nc3cnc(N4CCNCC4)nc32)cc1`: “inactive”; `Cn1c(=O)c(CCc2ccccc2)nc2cnc(OCc3ccccc3)nc21`: “inactive”.

Another assay shares this target. Put plainly: qHTS Assay for Inhibitors of CDC-like Kinase 4 (ADP-Glo Assay) (AID 1771). Further: nearly all actives have a fitted effect of over 70% in size. The conditions noted are these: recombinant CLK4, ADP-Glo luminescence; series mostly up to 80 µM. The gist of the method:
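Kinase reaction: Clk4 at 25 nM, RS repeat peptide substrate at 100 uM, ATP at 1 uM, 1 hr, room temperature. Product ADP detected as luciferase signal via ADP-Glo.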
As to `COCCn1c(=O)c(-c2ccc(Cl)cc2)nc2cnc(OCc3ccccc3)nc21`, the Potency entry is “inactive”.
On the same count and under the same terms, next, `CN1CCN(c2ncncc2-c2ccccc2C(F)(F)F)CC1`: “inactive”.
With `O=c1c(-c2ccccc2)nc2cnc(N3CCNCC3)nc2n1-c1ccccc1`, the Potency result is “inactive”.
Same read-out and setting: next, `Cc1ccccc1-c1nccc(Nc2ccc(F)cc2)n1`: “inactive”; `Cc1nc2cnc(N3CCNCC3)nc2n(CCc2ccccc2)c1=O`: “inactive”; `COc1ccc(Oc2ncc3nc(-c4cccs4)c(=O)n(CCC#N)c3n2)cc1`: “inactive”.
In the case of `COc1ccc(Oc2ncc3nc(CCc4ccccc4)c(=O)n(C[C@H]4CCCO4)c3n2)cc1`, the Potency entry was “inactive”.
Same read-out and setting: next, `COCCn1c(=O)c(-c2cn(C)c3ccccc23)nc2cnc(N3CCNCC3)nc21`: “inactive”; `O=c1cnc2cnc(N3CCNCC3)nc2n1Cc1ccc(F)cc1`: “inactive”.
The same measure, in the same setting: next, `Cc1ccccc1-c1nc(N2CCN(C)CC2)c2ccccc2n1`: “inactive”; `COc1ccc(-n2c(=O)c(-c3ccccc3)nc3cnc(N4CCNCC4)nc32)cc1`: “inactive”; `Cn1c(=O)c(CCc2ccccc2)nc2cnc(OCc3ccccc3)nc21`: “inactive”.

The target is the same in the next assay. Briefly: qHTS Assay for Inhibitors of CDC-like Kinase 4 (ADP-FP Assay) (AID 1795).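 Further: recombinant human CLK4 phosphorylating RS repeat peptide at 1 µM ATP; nearly all actives have a fitted effect of over 60% in size.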 Particulars: Transcreener ADP fluorescence polarization; series mostly up to 50 µM. The gist of the method: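 Clk4 6.25 nM; RS peptide 100 uM; ATP 1 uM; 25 mM Tris pH 7.5, 10 mM MgCl2; 1 h reaction. ADP detected via antibody/orange tracer FP displacement; TG003 positive control.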
For the molecule `COCCn1c(=O)c(-c2ccc(Cl)cc2)nc2cnc(OCc3ccccc3)nc21`, the Potency entry is “inactive”.
Still for that read-out and setting: next, `CN1CCN(c2ncncc2-c2ccccc2C(F)(F)F)CC1`: “inactive”; `O=c1c(-c2ccccc2)nc2cnc(N3CCNCC3)nc2n1-c1ccccc1`: “inactive”.
The same measure, in the same setting: next, `Cc1ccccc1-c1nccc(Nc2ccc(F)cc2)n1`: “inactive”.
The same measure, in the same setting: next, `Cc1nc2cnc(N3CCNCC3)nc2n(CCc2ccccc2)c1=O`: “inactive”.
As for `COc1ccc(Oc2ncc3nc(-c4cccs4)c(=O)n(CCC#N)c3n2)cc1`, the Potency entry was “inactive”.
Same read-out and setting: next, `COc1ccc(Oc2ncc3nc(CCc4ccccc4)c(=O)n(C[C@H]4CCCO4)c3n2)cc1`: “inactive”; `COc1ccc(CNc2ncnc3ccc(-c4ccccc4OC)cc23)c(OC)c1`: “inactive”.
On the same count and under the same terms, next, `O=c1c(-c2cccs2)nc2cnc(N3CCNCC3)nc2n1CCc1ccccc1`: “inactive”.
Same read-out and setting: next, `COc1cccc(-c2nc(N3CCN(C)CC3)c3ccccc3n2)c1`: “inactive”; `COCCn1c(=O)c(-c2cn(C)c3ccccc23)nc2cnc(N3CCNCC3)nc21`: “inactive”.
Take `O=c1cnc2cnc(N3CCNCC3)nc2n1Cc1ccc(F)cc1`: the Potency entry is “inactive”.
On the same count and under the same terms, next, `Cc1ccccc1-c1nc(N2CCN(C)CC2)c2ccccc2n1`: “inactive”; `COc1ccc(-n2c(=O)c(-c3ccccc3)nc3cnc(N4CCNCC4)nc32)cc1`: “inactive”.
The same measure, in the same setting: next, `Cn1c(=O)c(CCc2ccccc2)nc2cnc(OCc3ccccc3)nc21`: “inactive”.

A further assay has as its target Ubiquitin carboxyl-terminal hydrolase 1 (Homo sapiens) (UniProt O94782). Put plainly: Inhibitors of USP1/UAF1: Pilot qHTS (AID 504865). Further: nearly all actives have a fitted effect of over 35% in size. Further: potency means the concentration at half of the fitted maximal effect. The conditions noted are these: purified USP1/UAF1, Ub-rhodamine cleavage fluorescence; series mostly up to 54.9 µM. The gist of the method: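 In 50mM HEPES pH 7.8 containing 0.5mM EDTA, 1mM TCEP, 0.1 mg/ml BSA and 0.01% Tween-20, 1nM USP1/UAF1 is exposed to compound for 15 min, then Ub-Rho (150nM final) is added and fluorescence is read over time.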
As for `COCCn1c(=O)c(-c2ccc(Cl)cc2)nc2cnc(OCc3ccccc3)nc21`, the Potency result was “inactive”.
Take `CN1CCN(c2ncncc2-c2ccccc2C(F)(F)F)CC1`: the Potency entry is “inactive”.
As to `O=c1c(-c2ccccc2)nc2cnc(N3CCNCC3)nc2n1-c1ccccc1`, the Potency result is “inactive”.
Same read-out and setting: next, `Cc1nc2cnc(N3CCNCC3)nc2n(CCc2ccccc2)c1=O`: “inactive”.
For `COc1ccc(Oc2ncc3nc(-c4cccs4)c(=O)n(CCC#N)c3n2)cc1`, the Potency result was “inactive”.
Same read-out and setting: next, `COc1ccc(Oc2ncc3nc(CCc4ccccc4)c(=O)n(C[C@H]4CCCO4)c3n2)cc1`: “inactive”.
On the same count and under the same terms, next, `COc1ccc(CNc2ncnc3ccc(-c4ccccc4OC)cc23)c(OC)c1`: “inactive”; `Clc1ccccc1-c1nc(N2CCNCC2)c2ccccc2n1`: “inactive”; `O=c1c(-c2cccs2)nc2cnc(N3CCNCC3)nc2n1CCc1ccccc1`: “inactive”.
The same measure, in the same setting: next, `COCCn1c(=O)c(-c2cn(C)c3ccccc23)nc2cnc(N3CCNCC3)nc21`: “inactive”.
Take `O=c1cnc2cnc(N3CCNCC3)nc2n1Cc1ccc(F)cc1`: the Potency result was “inactive”.
Same read-out and setting: next, `CN(C)c1ccc(-c2nccc(NCCN3CCOCC3)n2)cc1`: “inactive”; `Cc1ccccc1-c1nc(N2CCN(C)CC2)c2ccccc2n1`: 28.2 µM (active).
On to `COc1ccc(-n2c(=O)c(-c3ccccc3)nc3cnc(N4CCNCC4)nc32)cc1`, for which the Potency entry is “inactive”.
On the same count and under the same terms, next, `Cn1c(=O)c(CCc2ccccc2)nc2cnc(OCc3ccccc3)nc21`: “inactive”.
